For test [1], the target named is Tyrosine-protein kinase SYK (Homo sapiens) (UniProt P43405). Conditions: at 10 µM.
The target in test [2] is T1, Serine/threonine-protein kinase TAO1 (Homo sapiens) (UniProt Q7L7X3).
T1 sequence (whole entry): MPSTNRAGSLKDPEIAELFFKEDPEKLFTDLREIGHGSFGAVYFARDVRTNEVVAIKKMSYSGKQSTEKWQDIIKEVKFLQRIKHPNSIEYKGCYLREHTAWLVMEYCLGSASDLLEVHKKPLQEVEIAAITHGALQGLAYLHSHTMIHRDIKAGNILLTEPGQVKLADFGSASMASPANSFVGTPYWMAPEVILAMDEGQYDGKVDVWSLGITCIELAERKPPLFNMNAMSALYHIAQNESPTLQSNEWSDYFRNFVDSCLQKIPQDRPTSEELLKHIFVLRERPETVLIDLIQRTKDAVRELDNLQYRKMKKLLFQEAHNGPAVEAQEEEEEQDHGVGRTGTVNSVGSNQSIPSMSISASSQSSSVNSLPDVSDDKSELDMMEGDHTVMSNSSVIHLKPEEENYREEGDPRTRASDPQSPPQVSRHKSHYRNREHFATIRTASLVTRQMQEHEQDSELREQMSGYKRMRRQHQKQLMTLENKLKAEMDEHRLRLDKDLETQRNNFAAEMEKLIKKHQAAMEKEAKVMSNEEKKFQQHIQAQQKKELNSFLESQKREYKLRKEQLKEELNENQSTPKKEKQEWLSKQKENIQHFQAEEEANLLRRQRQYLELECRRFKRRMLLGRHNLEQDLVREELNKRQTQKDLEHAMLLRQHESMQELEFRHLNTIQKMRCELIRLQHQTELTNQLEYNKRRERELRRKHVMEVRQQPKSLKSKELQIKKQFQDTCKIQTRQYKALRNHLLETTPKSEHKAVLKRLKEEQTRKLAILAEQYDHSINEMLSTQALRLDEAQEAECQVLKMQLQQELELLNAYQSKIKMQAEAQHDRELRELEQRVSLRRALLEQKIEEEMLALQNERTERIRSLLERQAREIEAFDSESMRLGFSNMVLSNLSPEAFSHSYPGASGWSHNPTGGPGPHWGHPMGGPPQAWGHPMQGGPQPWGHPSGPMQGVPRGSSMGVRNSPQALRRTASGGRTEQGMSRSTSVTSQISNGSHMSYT
Conditions: at 1 µM.

Test [3] concerns the target T1, Serine/threonine-protein kinase TAO1 (Homo sapiens). Particulars: at 10 µM.
Test [4] concerns the target T2, Serine/threonine-protein kinase TAO2 (Homo sapiens) (UniProt Q9UL54).
T2 sequence (whole entry): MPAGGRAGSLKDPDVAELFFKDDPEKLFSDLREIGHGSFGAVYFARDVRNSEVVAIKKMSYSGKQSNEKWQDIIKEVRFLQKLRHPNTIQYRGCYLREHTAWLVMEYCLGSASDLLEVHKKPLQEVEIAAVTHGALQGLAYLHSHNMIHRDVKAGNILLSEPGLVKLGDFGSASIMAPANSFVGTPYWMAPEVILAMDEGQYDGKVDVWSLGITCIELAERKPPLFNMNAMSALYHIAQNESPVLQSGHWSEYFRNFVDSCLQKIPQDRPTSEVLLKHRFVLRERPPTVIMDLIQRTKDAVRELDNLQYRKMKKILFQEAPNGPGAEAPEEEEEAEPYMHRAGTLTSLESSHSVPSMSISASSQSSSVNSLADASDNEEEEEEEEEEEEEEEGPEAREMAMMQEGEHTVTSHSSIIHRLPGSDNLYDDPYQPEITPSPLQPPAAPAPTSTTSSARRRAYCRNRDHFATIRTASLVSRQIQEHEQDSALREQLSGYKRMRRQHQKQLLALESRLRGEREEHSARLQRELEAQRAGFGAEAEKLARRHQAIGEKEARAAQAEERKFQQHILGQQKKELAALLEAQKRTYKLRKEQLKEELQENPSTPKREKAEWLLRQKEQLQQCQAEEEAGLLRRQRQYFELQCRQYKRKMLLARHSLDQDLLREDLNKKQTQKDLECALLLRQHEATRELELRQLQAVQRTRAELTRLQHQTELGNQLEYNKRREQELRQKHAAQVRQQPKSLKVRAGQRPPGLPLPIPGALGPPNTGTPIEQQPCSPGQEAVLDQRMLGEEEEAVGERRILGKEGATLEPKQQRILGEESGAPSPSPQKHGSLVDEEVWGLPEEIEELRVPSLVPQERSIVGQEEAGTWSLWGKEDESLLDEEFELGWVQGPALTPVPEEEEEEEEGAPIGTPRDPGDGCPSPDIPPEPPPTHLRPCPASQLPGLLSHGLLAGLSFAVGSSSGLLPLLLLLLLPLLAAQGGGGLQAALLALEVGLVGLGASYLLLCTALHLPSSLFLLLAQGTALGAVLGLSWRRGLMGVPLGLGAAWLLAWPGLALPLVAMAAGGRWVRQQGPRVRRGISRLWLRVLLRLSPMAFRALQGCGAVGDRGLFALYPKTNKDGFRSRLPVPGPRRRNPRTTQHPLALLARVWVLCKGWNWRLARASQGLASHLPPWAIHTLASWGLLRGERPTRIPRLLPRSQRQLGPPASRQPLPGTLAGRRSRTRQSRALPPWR
Conditions: at 1 µM.

For test [5], the target named is T2, Serine/threonine-protein kinase TAO2 (Homo sapiens). Conditions: at 10 µM.
Test [6] deals with T3, Serine/threonine-protein kinase TAO3 (Homo sapiens) (UniProt Q9H2K8).
T3 sequence (whole entry): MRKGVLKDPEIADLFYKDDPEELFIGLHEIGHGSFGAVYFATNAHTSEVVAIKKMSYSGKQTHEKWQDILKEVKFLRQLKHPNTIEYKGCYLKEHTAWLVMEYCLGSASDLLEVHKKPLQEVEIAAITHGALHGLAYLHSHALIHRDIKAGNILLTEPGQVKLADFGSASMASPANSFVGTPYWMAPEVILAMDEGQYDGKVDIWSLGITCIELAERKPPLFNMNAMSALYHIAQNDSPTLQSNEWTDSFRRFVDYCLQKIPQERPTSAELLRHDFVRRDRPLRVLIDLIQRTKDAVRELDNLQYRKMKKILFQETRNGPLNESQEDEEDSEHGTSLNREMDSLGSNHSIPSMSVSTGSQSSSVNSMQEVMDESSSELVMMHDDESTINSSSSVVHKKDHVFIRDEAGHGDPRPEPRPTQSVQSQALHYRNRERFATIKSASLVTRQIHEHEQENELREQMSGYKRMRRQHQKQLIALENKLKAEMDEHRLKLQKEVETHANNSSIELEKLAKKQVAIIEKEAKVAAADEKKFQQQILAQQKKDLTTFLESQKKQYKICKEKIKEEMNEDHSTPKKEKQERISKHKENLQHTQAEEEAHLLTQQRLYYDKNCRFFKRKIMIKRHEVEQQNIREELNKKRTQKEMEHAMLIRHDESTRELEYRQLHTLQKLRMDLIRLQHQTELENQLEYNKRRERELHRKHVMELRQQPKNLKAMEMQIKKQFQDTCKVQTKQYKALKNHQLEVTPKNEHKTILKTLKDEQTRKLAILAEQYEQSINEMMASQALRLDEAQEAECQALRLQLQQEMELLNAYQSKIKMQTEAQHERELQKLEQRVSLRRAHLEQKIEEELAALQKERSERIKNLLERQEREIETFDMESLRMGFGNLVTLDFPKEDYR
Particulars: at 1 µM.

For test [7], the target named is T4, Serine/threonine-protein kinase TBK1 (Homo sapiens) (UniProt Q9UHD2).
T4 sequence (whole entry): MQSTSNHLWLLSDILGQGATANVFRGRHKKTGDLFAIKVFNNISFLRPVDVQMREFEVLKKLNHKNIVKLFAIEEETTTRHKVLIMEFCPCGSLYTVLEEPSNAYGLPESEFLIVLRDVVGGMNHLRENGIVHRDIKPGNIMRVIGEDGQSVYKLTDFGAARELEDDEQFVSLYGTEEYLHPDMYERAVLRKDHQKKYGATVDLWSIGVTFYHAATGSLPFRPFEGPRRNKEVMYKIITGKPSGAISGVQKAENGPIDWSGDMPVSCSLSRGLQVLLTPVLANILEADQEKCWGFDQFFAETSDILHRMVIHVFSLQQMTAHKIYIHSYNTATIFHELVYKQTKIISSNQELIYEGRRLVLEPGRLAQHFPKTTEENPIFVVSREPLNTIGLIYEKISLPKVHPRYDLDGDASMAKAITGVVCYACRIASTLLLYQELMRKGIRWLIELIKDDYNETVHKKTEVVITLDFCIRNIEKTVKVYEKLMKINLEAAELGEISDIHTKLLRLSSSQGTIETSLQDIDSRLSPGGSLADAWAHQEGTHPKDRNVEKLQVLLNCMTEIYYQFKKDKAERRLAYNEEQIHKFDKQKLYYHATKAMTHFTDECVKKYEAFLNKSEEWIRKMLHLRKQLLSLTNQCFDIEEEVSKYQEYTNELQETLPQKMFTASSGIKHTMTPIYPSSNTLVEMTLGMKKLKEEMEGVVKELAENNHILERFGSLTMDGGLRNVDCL
Particulars: at 10 µM.

In test [8] the target is T5, TGF-beta receptor type-1 (Homo sapiens) (UniProt P36897).
T5 sequence (whole entry): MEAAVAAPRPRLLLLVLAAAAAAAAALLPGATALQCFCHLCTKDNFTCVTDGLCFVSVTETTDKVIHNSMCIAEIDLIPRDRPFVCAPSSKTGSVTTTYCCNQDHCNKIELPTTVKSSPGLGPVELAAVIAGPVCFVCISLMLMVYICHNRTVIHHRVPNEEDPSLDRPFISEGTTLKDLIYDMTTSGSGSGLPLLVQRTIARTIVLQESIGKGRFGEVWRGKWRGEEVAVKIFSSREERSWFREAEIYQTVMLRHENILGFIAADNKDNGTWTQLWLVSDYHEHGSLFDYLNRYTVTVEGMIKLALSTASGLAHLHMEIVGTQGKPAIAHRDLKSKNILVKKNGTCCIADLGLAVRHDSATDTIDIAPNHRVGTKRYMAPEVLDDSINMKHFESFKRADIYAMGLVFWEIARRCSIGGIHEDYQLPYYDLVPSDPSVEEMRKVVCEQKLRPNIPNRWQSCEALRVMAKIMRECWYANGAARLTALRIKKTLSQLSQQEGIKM
Conditions: at 1 µM.

For test [9], the target named is T5, TGF-beta receptor type-1 (Homo sapiens). Particulars: at 10 µM.
Test [10] addresses Insulin-like growth factor 1 receptor (Homo sapiens) (UniProt P08069). Conditions: at 1 µM.
The target of test [11] is Insulin receptor (Homo sapiens) (UniProt P06213). Conditions: at 1 µM.
Insulin receptor (Homo sapiens), sequence (P06213 28-758 limits assumed): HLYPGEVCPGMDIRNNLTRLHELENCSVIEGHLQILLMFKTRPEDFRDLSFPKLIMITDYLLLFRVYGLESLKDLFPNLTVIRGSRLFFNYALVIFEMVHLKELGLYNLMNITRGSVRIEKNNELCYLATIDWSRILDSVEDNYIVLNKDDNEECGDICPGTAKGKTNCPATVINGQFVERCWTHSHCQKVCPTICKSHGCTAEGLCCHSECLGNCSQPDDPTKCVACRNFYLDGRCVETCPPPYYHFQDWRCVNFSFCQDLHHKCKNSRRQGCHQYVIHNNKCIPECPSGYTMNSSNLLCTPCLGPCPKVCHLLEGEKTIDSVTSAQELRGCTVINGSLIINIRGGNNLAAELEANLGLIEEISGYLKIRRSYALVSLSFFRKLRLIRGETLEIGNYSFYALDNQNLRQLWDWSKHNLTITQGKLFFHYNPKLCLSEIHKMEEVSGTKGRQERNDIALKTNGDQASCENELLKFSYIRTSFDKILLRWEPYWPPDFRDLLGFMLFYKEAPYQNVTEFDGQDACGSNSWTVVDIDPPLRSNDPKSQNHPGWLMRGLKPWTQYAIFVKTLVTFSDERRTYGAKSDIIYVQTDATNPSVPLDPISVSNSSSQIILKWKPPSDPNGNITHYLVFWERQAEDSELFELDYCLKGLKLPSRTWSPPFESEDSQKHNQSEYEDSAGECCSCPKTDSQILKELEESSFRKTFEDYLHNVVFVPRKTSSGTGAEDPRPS
Insulin receptor (Homo sapiens), sequence (P06213 763-1382 limits assumed): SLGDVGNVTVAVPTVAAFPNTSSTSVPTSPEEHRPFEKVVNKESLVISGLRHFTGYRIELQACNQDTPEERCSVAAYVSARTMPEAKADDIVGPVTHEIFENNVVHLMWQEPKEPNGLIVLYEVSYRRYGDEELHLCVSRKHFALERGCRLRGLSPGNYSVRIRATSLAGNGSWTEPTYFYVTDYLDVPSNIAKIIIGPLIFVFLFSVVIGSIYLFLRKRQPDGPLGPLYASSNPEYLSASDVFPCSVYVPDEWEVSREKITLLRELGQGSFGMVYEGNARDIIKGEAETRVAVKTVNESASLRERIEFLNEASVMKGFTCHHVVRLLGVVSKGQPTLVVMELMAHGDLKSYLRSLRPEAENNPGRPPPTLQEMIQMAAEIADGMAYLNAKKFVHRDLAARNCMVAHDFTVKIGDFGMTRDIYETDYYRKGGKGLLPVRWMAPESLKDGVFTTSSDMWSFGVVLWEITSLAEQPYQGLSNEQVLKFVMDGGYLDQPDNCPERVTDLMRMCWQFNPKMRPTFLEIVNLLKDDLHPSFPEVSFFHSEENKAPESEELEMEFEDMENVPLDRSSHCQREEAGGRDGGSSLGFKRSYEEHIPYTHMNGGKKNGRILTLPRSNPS

Data on one molecule can be found in ChEMBL document CHEMBL2218924, “A broad activity screen in support of a chemogenomic map for kinase signalling research and drug discovery” (Biochem J, 2013).

Insulin-like growth factor 1 receptor (Homo sapiens), sequence (P08069 31-736 limits assumed): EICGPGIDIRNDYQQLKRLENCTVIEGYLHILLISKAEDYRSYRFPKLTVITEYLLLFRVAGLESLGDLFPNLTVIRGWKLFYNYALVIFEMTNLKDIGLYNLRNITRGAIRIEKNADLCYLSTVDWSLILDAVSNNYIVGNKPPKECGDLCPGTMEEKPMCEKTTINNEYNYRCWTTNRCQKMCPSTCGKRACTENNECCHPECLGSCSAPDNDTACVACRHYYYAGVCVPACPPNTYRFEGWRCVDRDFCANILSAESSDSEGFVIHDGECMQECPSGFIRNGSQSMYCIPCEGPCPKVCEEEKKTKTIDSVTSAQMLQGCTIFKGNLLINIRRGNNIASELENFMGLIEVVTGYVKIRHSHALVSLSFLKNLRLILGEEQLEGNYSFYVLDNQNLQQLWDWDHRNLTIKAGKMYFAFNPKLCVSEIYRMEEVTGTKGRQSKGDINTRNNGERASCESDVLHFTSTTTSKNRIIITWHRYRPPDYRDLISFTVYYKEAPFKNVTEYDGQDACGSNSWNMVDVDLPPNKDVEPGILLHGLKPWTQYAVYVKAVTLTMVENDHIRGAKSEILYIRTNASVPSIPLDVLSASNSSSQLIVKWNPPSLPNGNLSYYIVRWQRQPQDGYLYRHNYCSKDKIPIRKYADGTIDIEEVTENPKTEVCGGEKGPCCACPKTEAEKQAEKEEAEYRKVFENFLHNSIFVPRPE
Insulin-like growth factor 1 receptor (Homo sapiens), sequence (P08069 741-1367 limits assumed): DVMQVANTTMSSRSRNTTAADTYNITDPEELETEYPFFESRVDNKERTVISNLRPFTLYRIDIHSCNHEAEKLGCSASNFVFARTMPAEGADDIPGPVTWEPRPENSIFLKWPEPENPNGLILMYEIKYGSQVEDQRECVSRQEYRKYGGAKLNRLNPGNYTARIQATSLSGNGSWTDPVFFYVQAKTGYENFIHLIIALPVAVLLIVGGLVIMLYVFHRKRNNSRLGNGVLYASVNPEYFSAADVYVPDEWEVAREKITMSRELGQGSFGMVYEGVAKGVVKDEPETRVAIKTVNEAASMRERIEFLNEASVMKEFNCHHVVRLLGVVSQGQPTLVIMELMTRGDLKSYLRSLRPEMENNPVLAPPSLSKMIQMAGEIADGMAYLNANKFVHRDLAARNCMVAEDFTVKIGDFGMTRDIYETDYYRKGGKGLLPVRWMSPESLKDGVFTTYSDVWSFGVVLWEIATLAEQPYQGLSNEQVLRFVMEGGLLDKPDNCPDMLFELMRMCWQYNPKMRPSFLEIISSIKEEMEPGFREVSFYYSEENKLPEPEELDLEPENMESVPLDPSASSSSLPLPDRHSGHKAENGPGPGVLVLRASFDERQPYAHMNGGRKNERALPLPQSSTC

In the case of `COc1cc2ncnc(Nc3cccc(Cl)c3)c2cc1OC`, the residual activity was 71% in [1]; 102% in test [2]; 76% in test [3]; 113% in test [4]; 86% in test [5]; 102% in test [6]. The residual activity in test [7] worked out at 59%; in test [8] it was 100%; in test [9] it was 103%; in [10], 115%; in test [11] it was 110%.

In general, residual activity refers to the signal under treatment as a percentage of the control signal.
